The values below come from PubChem BioAssay AID485395 (ICCB-Longwood Screening Facility, Harvard Medical School, 2010).

In all, about 120,000 compounds went through this assay and about 55 (0.05%) were called active. No stated cut-off is given here; in the data, active means inhibition above about 25% (passing the limit was not always enough); inactive means the rest. Only a selection was taken, and actives are over-represented in it overall.

In this assay the test system is replicative DNA helicase (DnaC/DnaB), Staphylococcus aureus. The experiment in a line: inhibitors of S. aureus replicative helicase, primary screen, biochemical, fluorescence unwinding readout (AID 485395).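 Further: 0% = mean of negative control wells and 100% = mean of positive control wells.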 As to conditions: purified S. aureus helicase, fluorescence unwinding assay; active compounds read high; concentration not given here.
On to `O=C(N/N=C/c1c(-c2ccccc2)nc2sccn12)c1ccc2ccccc2n1`, for which the inhibition is 15% (inactive).

Consider `CC1CC(=O)Nc2ccccc2N1C(=O)CSc1ccc2c(c1)OCCCO2` (stereo not given), for which the inhibition is 15% (inactive).

Regarding `COc1ccc2c(=O)c(-c3ccc(F)cc3)coc2c1`, the inhibition was 0% (inactive).

In the case of `Cc1ccc(-c2nc(C#N)c(NCc3ccc4c(c3)OCO4)o2)cc1`, the inhibition was 5% (inactive).

For `Cc1nn(CC(=O)NCCc2ccccc2)c(=O)c2cc3occc3n12`, the inhibition is 8% (inactive).

For `CCOC(=O)N1CCC(NC(=O)Cn2ncc3c(=O)oc4ccc(C)cc4c32)CC1`, the inhibition was 14% (inactive).

For `CCOc1nc(NC(=O)NC(=O)c2cccs2)nc(-c2ccccc2)n1`, the inhibition was 11% (inactive).

Turning to `Cc1cc(C(=O)N2CCC(C)CC2)c(C)n1-c1ccc(F)cc1`, the inhibition was 23% (inactive).

Turning to `CCOC(=O)c1c(CN2CCN(CC#N)CC2)n(-c2ccccc2)c2ccc(O)cc12`, the inhibition is -1% (inactive).

For the compound `COc1ccc(N2CCN(c3nc(N)c4c(N)nc5c(c4c3C#N)CC(=O)N5C)CC2)cc1`, the inhibition was 9% (inactive).

For the compound `COc1nc(-c2ccccc2)ccc1-c1noc(C(C)C)n1`, the inhibition is 2% (inactive).

With `CCOC(=O)Cc1sc(NC(C)=O)nc1-c1ccccc1`, the inhibition was -9% (inactive).

For `CCn1nc(C(=O)OCCCCN2C(=O)c3ccccc3C2=O)c2ccccc2c1=O`, the inhibition was -20% (inactive).

Regarding `COc1cc(C)c2c(=O)c(-c3csc(C)n3)coc2c1`, the inhibition is -19% (inactive).

In the case of `CC(=O)Nc1nonc1Nc1csc(CC#N)n1`, the inhibition was -1% (inactive).

For `COc1ccccc1C/C(N)=N/OC(=O)c1ccccc1`, the inhibition is 6% (inactive).

On to `Cc1sc2nc(CN3CCCC3)nc(NC(C)C)c2c1C`, for which the inhibition is -5% (inactive).

Regarding `CC(Sc1nncn1C)C(=O)NCCC1=CCCCC1` (stereo not given), the inhibition was 9% (inactive).

In the case of `CCS(=O)(=O)N1CCC(C(=O)OCC(=O)c2cc(C)n(C(C)C)c2C)CC1`, the inhibition was -5% (inactive).

For `CCC(Sc1nnc(-c2cc3occc3n2C)n1-c1ccccc1C)C(=O)Nc1ccc(C)cc1` (stereo not given), the inhibition was 10% (inactive).

As for `CCOc1ccc2nc(NC(=O)c3ccccc3OC)sc2c1`, the inhibition is -8% (inactive).

Turning to `CN(C)CCCNc1c(N)c(=O)oc2ccccc12`, the inhibition was 27% (inactive).

Turning to `Cc1nc(-c2ccccc2)sc1C(=O)NCC1CCCO1` (stereo not given), the inhibition was -20% (inactive).

For `Cc1ccc(SCc2nnc(-c3c(-c4ccccc4)noc3C)o2)cc1C`, the inhibition is -11% (inactive).

On to `Cc1noc(N)c1C(=O)OCc1ccc(COC(=O)c2c(C)noc2N)cc1`, for which the inhibition was -28% (inactive).

`Cc1cccc(NC(=O)CNC(=O)c2ccc3c(=O)[nH]c(CN4CCOCC4)nc3c2)c1C`: the inhibition is 5% (inactive).

Consider `COc1ccc(/C=C2\Oc3ccccc3N(CC(=O)N3CCOCC3)C2=O)cc1`, for which the inhibition is 5% (inactive).

As for `COc1ccccc1/C=C1\SC(=O)N(c2ccccc2)C1=O`, the inhibition was -8% (inactive).

Take `CCOCc1c[nH]c(=O)[nH]c1=O`: the inhibition was 4% (inactive).

With `NCC1CCN(Cc2ccccc2Cl)CC1`, the inhibition was -10% (inactive).

In the case of `CCC(=O)Nc1ccc(-c2cn3cccnc3n2)cc1`, the inhibition is 5% (inactive).

For the compound `O=C(NCc1ccccc1)N1CCC(CN2CCCCC2)CC1`, the inhibition is 4% (inactive).

For `COC(CNC(=O)c1c[nH]c2ccc(S(=O)(=O)N(C)c3ccc(C(C)C)cc3)cc2c1=O)OC`, the inhibition is -3% (inactive).

`Cc1ccc(CN(C)C(=O)c2n[nH]c3ccccc23)o1`: the inhibition was -4% (inactive).

Consider `CCOc1ccc(NC(=O)Cn2c(=O)n(CC(=O)NC3CCCC3)c(=O)c3ccccc32)cc1`, for which the inhibition is -11% (inactive).

As to `Nc1nc(N)nc(SCC(=O)N2N=C(c3ccc4ccccc4c3)CC2c2ccccc2)n1` (stereo not given), the inhibition was -3% (inactive).

In the case of `O=C(NCC1CCCO1)c1ccc2c(=O)n3c(nc2c1)CCCCC3` (stereo not given), the inhibition is 2% (inactive).

`O=C(Cc1c(F)cccc1Cl)OCc1ncc(-c2ccccc2)o1`: the inhibition was -4% (inactive).

On to `CCSc1nsc(SCC)c1C(=O)O`, for which the inhibition is -3% (inactive).

Turning to `Cc1nc(SCC(=O)N2CCCC2)c2c(=O)n(C)c(=O)n(C)c2n1`, the inhibition was 0% (inactive).

Consider `CCN(Cc1ccc(Cl)s1)Cn1c(CO)nc2ccccc21`, for which the inhibition is -6% (inactive).

As to `Cc1c(/C=N/NC(N)=S)c2ccccc2n1C`, the inhibition is -2% (inactive).

Take `c1ccc(-n2nnnc2N2CCCC2c2nc3ccccc3s2)cc1` (stereo not given): the inhibition is -12% (inactive).

`Cc1[nH]c2ccccc2c1SCCNC(=O)C(C)C`: the inhibition is -17% (inactive).

In the case of `O=S1(=O)CCC(n2nnnc2-c2ccc(Cl)cc2)C1` (stereo not given), the inhibition was 13% (inactive).

With `CC1=Nc2nc(N3CC(C)OC(C)C3)c(C#N)c3c4c(nc(c23)N1)N(c1ccccc1)C(=O)C4` (stereo not given), the inhibition was 54% (active).

`Cn1cc(SC(=N)N)c2ccccc21`: the inhibition is -12% (inactive).

As to `COC(CNC(=O)C1CCC(CNS(=O)(=O)c2ccc(C)cc2)CC1)OC` (stereo not given), the inhibition is 9% (inactive).

Consider `NC(=O)COC(=O)/C=C/c1ccc(S(=O)(=O)N2CCOCC2)cc1`, for which the inhibition is -10% (inactive).

Take `O=C(OC1CSC1)c1cccs1`: the inhibition was -1% (inactive).

With `NS(=O)(=O)c1ccc(CNC(=O)c2cccc3cccnc23)cc1`, the inhibition was -13% (inactive).

On to `O=C(CSc1ccc2nnc(-c3cccc(F)c3)n2n1)NCc1ccccc1`, for which the inhibition is -3% (inactive).

As for `Nc1cc(N)cc(C(F)(F)C(F)(F)C(F)(F)F)c1`, the inhibition was 23% (inactive).

As for `Cc1cc(F)ccc1S(=O)(=O)Nc1ccccc1C(=O)OCC(=O)N1CCCC1=O`, the inhibition is 4% (inactive).

Turning to `COc1ccc(NC(=O)CCCn2nnc3ccccc3c2=O)cc1`, the inhibition is -14% (inactive).

As to `CC1=NN(C(N)=S)C(=O)C1`, the inhibition is -7% (inactive).

In the case of `O=C(COC(=O)C1CC1)c1ccccc1Br`, the inhibition is -9% (inactive).

On to `COCCNC(=O)Cn1cc(/C=C2\C(=O)NC(=O)N(C3CCCCC3)C2=O)c2ccccc21`, for which the inhibition was -31% (inactive).

Consider `Cc1nc2cc(N=Cc3ccc(Cl)cc3)ccc2n1Cc1ccccc1`, for which the inhibition is 10% (inactive).

With `CCOC(=O)c1cnc2c(C)c(C)ccc2c1NCCCN(C)C`, the inhibition is 65% (active).

In the case of `CC1CCC(C(=O)NC(C(=O)N2CCN(Cc3ccccc3)CC2)C(C)C)CC1` (stereo not given), the inhibition is 0% (inactive).

`COc1ccc(-n2nc(C(=O)NCC(=O)N3CCOCC3)c3ccccc3c2=O)cc1`: the inhibition is -25% (inactive).

As for `COCc1cc(C)nc(SCC(=O)NC2C3CC4CC(C3)CC2C4)c1C#N` (stereo not given), the inhibition is 1% (inactive).

Take `Cc1nn(C)c(Cl)c1S(N)(=O)=O`: the inhibition was 8% (inactive).

For `Cc1ccc(-n2nc(C)c(C(=O)N(Cc3ccccc3)C(C)C)c2-n2cccc2)cc1`, the inhibition is 22% (inactive).

`Cc1ccc(C(=O)COC(=O)c2cc3cc(Br)ccc3oc2=O)cc1`: the inhibition is -19% (inactive).

As for `CC(C)CCSc1nc2ccccc2n1CN1CCN(S(=O)(=O)c2ccc(Cl)cc2)CC1`, the inhibition was 3% (inactive).

Consider `Cc1cc(=O)n(-c2cccc(C(F)(F)F)c2)[nH]1`, for which the inhibition was -1% (inactive).

In the case of `C1=C(c2ccccc2)Nc2ncnn2C1c1ccco1` (stereo not given), the inhibition was -1% (inactive).

Consider `CN(Cc1ccccc1)S(=O)(=O)c1ccc2c3c(cccc13)C(=O)N2`, for which the inhibition was 5% (inactive).

As for `O=C(NC(c1ccccc1)c1ccccc1)C1COC2C=CC=CC2O1` (stereo not given), the inhibition was 5% (inactive).

Take `Cc1nc(Nc2nc3ccccc3o2)ncc1C(=O)Nc1ccccc1`: the inhibition was 24% (inactive).

As for `COc1ccc(-c2cc3c(n2Cc2ccc(F)cc2)CC(C)(C)CC3=O)cc1`, the inhibition was -11% (inactive).

In the case of `N#Cc1ccc(OCC(=O)N2CCN(c3ccc(O)cc3)CC2)cc1`, the inhibition was 12% (inactive).

On to `CC(C)Cn1c(SCC(=O)Nc2ccccc2)nc2ccccc21`, for which the inhibition was 14% (inactive).

As for `COc1ccc(OC)c(NC(=O)CSc2nccn2-c2cccc(Cl)c2)c1`, the inhibition was 3% (inactive).

In the case of `CC1(C)CC(=NNC(N)=S)CC(C)(C)N1`, the inhibition was 0% (inactive).

`CC(C)Cc1nnc(N)s1`: the inhibition was 5% (inactive).

As for `O=C1CCC(C(=O)NN2C(=O)c3cccc4cccc(c34)C2=O)=NN1`, the inhibition is 10% (inactive).

Turning to `CCc1ccccc1NC(=O)Cn1ncc2c(=O)oc3ccccc3c21`, the inhibition is 4% (inactive).

On to `CCn1c(CNC(=O)c2ccncc2)cc2ccccc21`, for which the inhibition was 7% (inactive).

In the case of `COc1ccc(Br)cc1CN(C)C(C)C(=O)N1CC(C)OC(C)C1` (stereo not given), the inhibition was -12% (inactive).

For `Clc1cccc2c(N3CCN(Cc4ccccc4)CC3)cnnc12`, the inhibition is 17% (inactive).

Turning to `O=C(O)c1cccc(N2C(=O)/C(=C\c3ccc4c(c3)OCO4)SC2=S)c1`, the inhibition was 15% (inactive).

As for `N#Cc1c(N)nc2c(c1N)CC(=O)N2c1ccccc1`, the inhibition is -11% (inactive).

For `CC(C)c1ccc(N=Cc2cccs2)cc1`, the inhibition is 21% (inactive).

In the case of `O=C(O)c1cccc(S(=O)(=O)NCC(F)(F)F)c1`, the inhibition is 18% (inactive).

With `CC(C)C(NC(=O)c1ccco1)C(=O)N1CCC(Cc2ccccc2)CC1` (stereo not given), the inhibition is -7% (inactive).

Consider `NC(=O)C1CCN(C(=O)CSCc2ccc(Br)cc2)CC1`, for which the inhibition is 5% (inactive).

With `CC(C)c1ccccc1N=Cc1ccc2c(c1)OCO2`, the inhibition was -15% (inactive).

Turning to `COc1ccccc1N=Cc1c(O)n(-c2ccccc2OC)c(=O)[nH]c1=O`, the inhibition was 8% (inactive).

For the compound `Cc1nc2ncnn2c(C)c1CCC(=O)N(Cc1cccnc1)c1ccc2c(c1)OCO2`, the inhibition was -82% (inactive).

`Cc1ccc(O)c(NC(=O)c2cccs2)c1`: the inhibition was 8% (inactive).

Regarding `CCCCNC(=O)Cn1c(-c2ccc(C)cc2)noc1=O`, the inhibition was 10% (inactive).

On to `N#Cc1cccc(OCC(=O)NCC(F)(F)F)c1`, for which the inhibition is 12% (inactive).

For `Cn1nc(NCc2ccc(Cl)cc2)c(=O)n(C)c1=O`, the inhibition was -8% (inactive).

`OCc1nc2ccccc2n1CC1CC1(Cl)Cl` (stereo not given): the inhibition was -17% (inactive).

On to `COC(=O)c1c(Cn2cc(Br)ccc2=O)nc2ccccc2c1C`, for which the inhibition was 0% (inactive).

As for `N#Cc1ccc(NC(=O)/C=C/c2ccccc2)cc1`, the inhibition was 4% (inactive).

In the case of `O=C(CN1CCC(c2nc(-c3ccncc3)n[nH]2)CC1)N1CCN(c2ccccc2F)CC1`, the inhibition was -6% (inactive).

For `COc1ccc(/C=C/C(=O)CC(=O)c2ccccc2O)cc1`, the inhibition was -17% (inactive).

With `COc1ccc(/C=N/N2C(=O)c3ccccc3C2=O)cc1OC`, the inhibition was -16% (inactive).

As to `CCOc1cccc(C(=O)NN2CCOCC2)c1`, the inhibition is -7% (inactive).

Consider `N#CNc1nc2ccccc2nc1Cl`, for which the inhibition is 2% (inactive).

For the compound `Cc1ccc2[nH]c(=O)c3cc(C(=O)N4CCCc5ccccc54)sc3c2c1`, the inhibition is 8% (inactive).
